TDP1 cell noCPT – qHTS for Inhibitors of human tyrosyl-DNA phosphodiesterase 1 (TDP1): qHTS in cells in absence of CPT; AID 686978, 2013; Potency, µM (highest dose often 46.2 µM), for inactives: at the top dose activity change, negative = growth inhibition, actives largely listed as inhibitors; DT40 Tdp1-/- hTDP1 cells, no CPT, ATP luminescence, 48 h; 420,000 compounds, 15% hits; further: on the % scale 0 is the no-effect control and ±100 the full control effect; nearly all actives have a fitted effect of over 55% in size
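No-CPT arm: Tdp1-/-;hTDP1 DT40 cells (400/well) plus compounds, incubated ≥48 hr at 37 °C. Readout CellTiter-Glo luminescence.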
ClpP mod – qHTS Assay for Activators of ClpP; purified B. subtilis ClpP, FRET peptide cleavage, 20 min; Potency, µM (doses to about 57.5 µM), inactives show at the highest dose activity change, negative = active; 340,000 compounds, 1.9% hits; active means well fitted falling curve with a large enough effect; inconclusive means small, poorly fitted or top-dose-only effect; inactive means no such curve, though single readings can be large or run the other way; further: the source files actives as falling curves though it sought activators and does not explain the sign; nearly all actives have a fitted effect of over 65% in size
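ClpP 10 microg/mL final, pH 8 Tris/KCl buffer with BSA, glycerol, Tween-20; compound pinned in; FRET-FV substrate; RT 20 min; Ex320/Em430; ΔFRET vs ADEP 5.8 microM, DMSO, no enzyme.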
TDP1 cell CPT – growth inhibition of DT40 Tdp1-/-;hTDP1 cells with camptothecin (screen for TDP1 inhibitors). chicken DT40 Tdp1-/-;hTDP1 cells + 20 nM CPT, ATP luminescence, 48 h. Potency, µM (highest dose often 46.2 µM), for the others: top-dose activity change, negative = growth inhibition, usual class: inhibitors. 420,000 compounds, 12% hits. AID 686979; further: on the % scale 0 is the no-effect control and ±100 the full control effect; nearly all actives have a fitted effect of over 55% in size
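Cell growth measured by CellTiter-Glo luminescence after a minimum 48 h, 37 C compound exposure with 20 nM CPT in Tdp1-knockout DT40 cells stably expressing hTDP1, seeded 400/well; qHTS titration format.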
TDP1 block – TDP1 (human) enzyme inhibition; Q9NUW8; recombinant TDP1, AlphaScreen DNA substrate cleavage; Potency, µM (series often up to 130 µM), without a hit: at the top dose activity change, negative = inhibition, hits mostly inhibitors; 350,000 compounds, 0.28% hits; further: on the % scale 0 is the no-effect control and ±100 the full control effect; nearly all actives have a fitted effect of over 40% in size
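Compounds were preincubated with Tdp1 (1 nM final) for 15 min at room temperature before substrate (15 nM final) started a 5 min reaction; beads (10 ug/ml final) were then added for 10 min before AlphaScreen detection.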
The depositor's hits bear a star; ? = inconclusive; nt = not tested or not shown; ! = not active in a repeat; [ ] = remark or other dose. The list is not random: actives were taken first. Their share in the collection is about 17%. Unless noted, the call rests on the fitted dose curve; in most records, active means well fitted curve in the direction sought with a large enough effect; inconclusive means small, poorly fitted or top-dose-only effect, or another doubt; inactive means no such curve, though single readings can be large; an effect the other way counts as inactive or inconclusive. Potency means the concentration at half of the fitted maximal effect.

SMILES	TDP1 cell noCPT	ClpP mod	TDP1 cell CPT	TDP1 block
O=P(O)(O)OC(Cn1cncn1)(Cn1cncn1)c1ccc(F)cc1F	5%	nt	16%	nt
Cn1c(=O)c(=O)n(C)c2cc(N3CCCC3)c(NC(=O)c3ccc(C(C)(C)C)cc3)cc21	?	35µM*	?	-4%[12.3 µM]
Cc1noc(/C=C/c2ccco2)c1S(=O)(=O)N1CCC(C(=O)N2CCc3ccccc3C2)CC1	18µM*	-3%	21µM*	6%
Nc1ccn([C@@H]2O[C@H](CO)[C@@H](O)C2O)c(=O)n1 (some centres not stated)	0.041µM*	1%	0.037µM*	-3%
CCOC(=O)[C@@H](N)CS	?	nt	?	-4%
Cn1c(CNc2ccc(O)cc2)nc2ccccc21	?	-5%	?	nt
Cc1ccc(-c2cnc3n2CCCCC3)cc1	26µM*	0%	?	2%
COc1ccc(CCNC(=O)CC2SC(N)=NC2=O)cc1OC (configuration not stated)	-29%	nt	?	0%
CC(Oc1ccc2c(-c3ccccc3)cc(=O)oc2c1)C(=O)NCCCn1ccnc1 (configuration not stated)	15µM*	-6%	23µM*	nt
Cc1cc(C)c(NC(=O)Cn2nnc(-c3nc(-c4ccccc4)no3)c2N)c(C)c1	-2%	4%	0%	0%
Nc1c(C(=O)Nc2ccc(F)c(F)c2)sc2nc(-c3ccncc3)ccc12	-5%	1%	0%	nt
CCNC(=S)Nc1cc(OCC)c(N2CCOCC2)cc1OCC	?	-1%	?	-1%
Cn1c(=O)c2[nH]c(Cc3cccc4ccccc34)nc2n(C)c1=O	16µM*	nt	?	nt
OCc1ccc2c(c1)c(-c1ccc3c(c1)OCCO3)c(-c1ccccc1)n2-c1ccccc1	23µM*	4%	18µM*	6%
O=C(COC(=O)c1cc(S(=O)(=O)N2CCOCC2)ccc1O)NCC1CCCO1 (configuration not stated)	-2%	35µM*	4%	-7%
Cc1cc(C)n2c(NCc3ccccc3)c(-c3cc4ccccc4o3)nc2n1	15µM*	-1%	16µM*	nt
COC(=O)c1ccc(CNC(=O)c2ccc3c(c2)S(=O)(=O)N=C2CCCCCN23)cc1	13%	-3%	2%	0%
COc1ccc2nc(SCC(=O)NC3CCCC3)c(C)cc2c1	16µM*	-10%	16µM*	6%
COc1cccc([C@@H]2Oc3ccc(OC)cc3C(=O)[C@H]2O)c1	12µM*	-25%	6.5µM*	8%
COc1ccc(NC(=O)C(C)n2c(C)c3cnn(-c4ccccc4)c(=O)c3c2C)cc1Cl (configuration not stated)	18µM*	2%	23µM*	5%
CC(NC(=O)C1CCN(S(=O)(=O)c2cc([N+](=O)[O-])ccc2Cl)CC1)c1ccccc1 (configuration not stated)	?	nt	?	3%
Fc1cc2[nH]c(=S)[nH]c2c(Br)c1N1CCSCC1	-23%	-11%	?	nt
O=c1[nH]c2c(c3c1CCCC3)CCCC2	-15%	-1%	21µM*	0%
CCOc1nc(N2CCCCC2)nc(-n2cc(-c3ccccc3)nn2)n1	18µM*	2%	16µM*	0%
Cc1ccc2nc(SCC(=O)NNC(=O)c3ccccc3)[nH]c2c1	-5%	0%	-13%	-3%
SMILES	TDP1 cell noCPT	ClpP mod	TDP1 cell CPT	TDP1 block
Nc1nc(NCCCN2CCOCC2)nc(Nc2ccc(F)cc2)c1[N+](=O)[O-]	?	-7%	?	6%
Cc1ccc(OCCn2cc(/C=N/NC(=O)c3ccncc3)c3ccccc32)cc1	23µM*	-1%	?	7%
O=[N+]([O-])c1cccc(/C([O-])=C(/C(=S)Nc2ccccc2)[n+]2ccccc2)c1	?	0%	-26%	3%
Cc1ccc(C(C)C)c(OCC(=O)c2c(O)c3ccccc3oc2=O)c1	23µM*	-11%	?	nt
COC(=O)C1=CN(c2ccc(F)cc2)C(N)=C(C#N)C1c1cccc(F)c1 (configuration not stated)	12µM*	-4%	7.3µM*	nt
O=C(O)Cc1coc2cc3c(cc12)CCC3	2%	25µM*	10%	-1%
Cc1ccc(C(=O)N(Cc2cc3cccc(C)c3nc2N(C)C)CC2CCCO2)cc1 (configuration not stated)	-7%	nt	9%	nt
CNC(=O)c1c(NC(=O)c2ccc(S(=O)(=O)N3CCCCC3)cc2)sc2c1CCN(C(C)C)C2	?	-2%	?	5%
Cc1ccc(-n2nc(C(=O)NCCc3cccc(C)c3)c3c4ccccc4n(C)c3c2=O)cc1	-3%	-3%	-16%	0%
N#Cc1cc2c(nc1S(=O)(=O)Cc1ccccc1)CCCC2	0%	0%	-1%	10%
O=S(=O)(Nc1cccc2ccccc12)c1ccccc1	-19%	nt	-27%	1%
COC(=O)c1ccc2c(=O)n(CC3CCCO3)c(SCC(=O)NCCc3ccc(S(N)(=O)=O)cc3)nc2c1 (configuration not stated)	?	nt	-19%	1%
CCOC(=O)c1sc(NC(=O)C(CC)Sc2nnc3c4ccccc4n(CC)c3n2)nc1C (configuration not stated)	?	0%	6.5µM*	nt
C[C@@H]1COC(=O)[C@@H](Cc2ccc(F)cc2)C/C=C\C[C@@H](CC(=O)N(CCO)Cc2ccccc2)C(=O)N1	?	1%	?	0%
COc1ccc(-n2c(=O)c(-c3cccs3)nc3cnc(Nc4cccc(OC)c4)nc32)cc1	23µM*	nt	-15%	nt
O=S(=O)(NCCOC12CC3CC(CC(C3)C1)C2)c1cccc2nsnc12	15µM*	-1%	18µM*	9%
COc1ccc(CN(C(=O)c2ccc(C)cc2)C2CCS(=O)(=O)C2)cc1 (configuration not stated)	12%	0%	-3%	1%
CCOc1ccc(CNC(=O)c2ccc3c(c2)c(C)c(C)n3Cc2ccc(Cl)cc2)cc1	?	16µM*	?	5%
O=C(CSc1n[nH]c(-c2ccc(F)cc2)n1)N1CCN(c2ccc(F)cc2)CC1	23µM*	1%	16µM*	8%
COc1cc2[nH]c(=S)n(Cc3ccc(C)cc3)c(=O)c2cc1OC	?	0%	?	1%
O=C(NC1CCCCC1)c1cc(F)cc2c1OCOC2	-30%	nt	-27%	3%
NC(=S)Nc1cccc(O)c1	2%	2%	-19%	1%
COc1ccc(-c2cn3c(n2)sc2cc(C(=O)Nc4cccc(OC)c4)ccc23)cc1	?	5%	?	1%
C/C(=C\c1ccccc1)C(=O)NCCN1CCOCC1	-14%	2%	-4%	3%
NC(=O)C1(Nc2ccc(-c3ccc(Br)cc3)cc2)CCCC1	?	-5%	-20%	nt

Bioassay records as filed in PubChem BioAssay.
